# TcdB inh: inhibitors of Clostridioides difficile toxin B glycohydrolase; P18177; TcdB glycohydrolase enzymatic assay, plate reader; inhibition, % at 9.99 µM; 350,000 tested, 0.24% active; AID 652162; in the data active = inhibition above about 10%
# Target sequence (P18177 whole entry, looked up): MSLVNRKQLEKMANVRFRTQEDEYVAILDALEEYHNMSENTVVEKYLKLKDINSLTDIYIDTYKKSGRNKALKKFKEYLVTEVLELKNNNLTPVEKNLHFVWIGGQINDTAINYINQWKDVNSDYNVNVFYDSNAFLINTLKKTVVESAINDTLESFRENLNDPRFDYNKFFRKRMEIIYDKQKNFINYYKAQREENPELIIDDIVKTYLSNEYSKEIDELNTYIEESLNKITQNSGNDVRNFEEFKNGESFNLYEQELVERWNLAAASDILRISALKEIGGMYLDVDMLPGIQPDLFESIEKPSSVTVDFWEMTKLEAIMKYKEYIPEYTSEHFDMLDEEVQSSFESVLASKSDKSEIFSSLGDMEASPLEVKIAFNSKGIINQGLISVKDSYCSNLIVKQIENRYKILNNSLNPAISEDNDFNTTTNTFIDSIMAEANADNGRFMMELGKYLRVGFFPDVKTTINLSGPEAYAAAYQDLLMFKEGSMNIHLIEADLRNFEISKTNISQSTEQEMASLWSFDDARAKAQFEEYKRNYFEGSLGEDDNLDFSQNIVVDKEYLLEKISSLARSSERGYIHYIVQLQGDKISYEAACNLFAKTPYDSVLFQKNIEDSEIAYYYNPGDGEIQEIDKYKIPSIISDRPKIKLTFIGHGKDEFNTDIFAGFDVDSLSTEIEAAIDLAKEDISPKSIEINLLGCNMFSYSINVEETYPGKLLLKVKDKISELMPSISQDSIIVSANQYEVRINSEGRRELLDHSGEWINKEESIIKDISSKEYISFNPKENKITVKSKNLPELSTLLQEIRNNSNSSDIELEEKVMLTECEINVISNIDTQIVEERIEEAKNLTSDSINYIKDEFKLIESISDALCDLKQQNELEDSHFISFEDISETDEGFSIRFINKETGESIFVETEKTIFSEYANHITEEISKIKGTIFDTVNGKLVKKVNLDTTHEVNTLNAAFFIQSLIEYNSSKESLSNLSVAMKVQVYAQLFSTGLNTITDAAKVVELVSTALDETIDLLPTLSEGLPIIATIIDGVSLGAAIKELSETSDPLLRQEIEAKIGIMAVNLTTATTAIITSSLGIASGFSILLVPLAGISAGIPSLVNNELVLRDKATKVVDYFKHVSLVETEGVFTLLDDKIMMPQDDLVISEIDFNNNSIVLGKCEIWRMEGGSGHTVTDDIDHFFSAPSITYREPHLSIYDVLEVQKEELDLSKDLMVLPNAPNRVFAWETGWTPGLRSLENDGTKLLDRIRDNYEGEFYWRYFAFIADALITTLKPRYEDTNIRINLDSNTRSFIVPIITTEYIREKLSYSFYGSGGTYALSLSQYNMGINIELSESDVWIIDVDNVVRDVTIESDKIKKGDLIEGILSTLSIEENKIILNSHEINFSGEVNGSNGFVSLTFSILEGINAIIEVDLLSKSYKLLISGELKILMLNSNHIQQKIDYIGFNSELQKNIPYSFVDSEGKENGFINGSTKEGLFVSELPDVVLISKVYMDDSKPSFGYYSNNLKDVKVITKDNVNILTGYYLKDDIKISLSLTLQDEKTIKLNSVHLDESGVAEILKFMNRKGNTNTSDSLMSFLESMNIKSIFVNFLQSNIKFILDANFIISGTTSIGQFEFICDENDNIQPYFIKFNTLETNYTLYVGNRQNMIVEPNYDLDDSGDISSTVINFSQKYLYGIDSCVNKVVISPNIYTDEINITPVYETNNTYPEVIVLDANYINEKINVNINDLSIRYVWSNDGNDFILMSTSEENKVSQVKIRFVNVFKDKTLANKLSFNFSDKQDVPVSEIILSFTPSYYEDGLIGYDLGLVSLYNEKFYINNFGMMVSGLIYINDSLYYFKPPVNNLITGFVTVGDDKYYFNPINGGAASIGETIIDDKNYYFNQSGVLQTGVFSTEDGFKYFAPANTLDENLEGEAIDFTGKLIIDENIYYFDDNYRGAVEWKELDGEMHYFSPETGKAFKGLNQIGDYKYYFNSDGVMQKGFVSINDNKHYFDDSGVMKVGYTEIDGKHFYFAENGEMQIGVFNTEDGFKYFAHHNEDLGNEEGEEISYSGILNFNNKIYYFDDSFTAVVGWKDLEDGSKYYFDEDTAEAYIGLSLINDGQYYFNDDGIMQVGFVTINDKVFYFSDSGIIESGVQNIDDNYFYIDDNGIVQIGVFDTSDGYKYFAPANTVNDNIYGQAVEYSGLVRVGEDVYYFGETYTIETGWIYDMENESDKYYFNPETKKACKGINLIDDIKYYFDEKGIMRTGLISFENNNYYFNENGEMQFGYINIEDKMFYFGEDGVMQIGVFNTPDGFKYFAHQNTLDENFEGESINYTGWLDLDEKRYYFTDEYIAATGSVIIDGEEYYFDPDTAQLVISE
# Mtb BioA inh: inhibitors of Mycobacterium tuberculosis BioA enzyme. AID 602481. 360,000 tested, 0.096% active. purified M. tuberculosis BioA enzyme, plate reader. inhibition, % at 9.99 µM; in the data active = inhibition above about 40%
# Yp Topo-I inh: inhibitors of Yersinia pestis topoisomerase I; activity, % at 10 µM; 360,000 tested, 0.064% active; AID 504884; Y. pestis Topo-I cleavage product accumulation, plate reader; in the data active = activity above about 50%, passing the limit was not always enough
# * hit, by the source's call; . = no result shown. In the library only some 0.32% were active in any assay of this set; here they are far more common.
SMILES,TcdB inh,Mtb BioA inh,Yp Topo-I inh
CC(C)CC1NC(=O)c2cc3ccccc3cc2-n2c1nc1cc(Cl)ccc1c2=O (stereo not drawn),0,0,54*
CN1[C@@H]2c3ccc(-c4cccc(F)c4)c(=O)n3C[C@H]1[C@H](CO)[C@H]2C(=O)N1CCCCC1,0,1,.
CNC(C(=O)c1ccccc1)C(OC)c1ccccc1 (stereo not drawn),.,-2,4
Cn1cnnc1SCC(=O)NC1CCCCC1,15*,-1,-11
COc1ccc(NC(=O)Nc2ccc3c(c2)C(=O)N([C@@H](C)CO)C[C@@H](C)[C@H](CN(C)S(=O)(=O)c2cn(C)cn2)OCCCC[C@@H](C)O3)cc1,.,-1,.
COC(=O)C[C@H]1CC[C@H]2[C@@H](COc3ccc(NC(=O)c4ccc(OC)cc4)cc3C(=O)N2C)O1,1,.,.
CC(C)OC(=O)C(=O)NNc1ccccc1,15*,1,0
C/C(CCc1ccccc1)=N\NC(=O)C1C2CCCCC21 (stereo not drawn),11*,.,-1
O=C(Nc1ccc(N2CCN(c3ccc(O)cc3)CC2)cc1)Oc1ccccc1,-1,-3,-14
C[C@H](CO)N1C[C@H](C)[C@@H](CN(C)C(=O)c2ccccc2)OCCCC[C@H](C)Oc2ccc(NS(=O)(=O)c3ccc(Cl)cc3)cc2C1=O,1,0,.
O=C(N[C@H]1CC[C@H](CCNC(=O)C2CCCCC2)O[C@H]1CO)c1ccccn1,0,-2,.
CCCNC(=O)c1cc(C2CCCCN2S(=O)(=O)c2cccc3cccnc23)on1 (stereo not drawn),3,-1,-1
O=C(CCc1nc2ccccc2[nH]1)Nc1ccccc1,.,0,2
COc1cc(/C=C(\C#N)C(=O)Nc2ccc3c(c2)OCCO3)ccc1O,15*,.,-12
O=C(C1CCC1)N1CCc2cc(S(=O)(=O)N3CCN(c4ccccn4)CC3)ccc21,.,-1,55*
CN1C(=O)c2ccc(NC(=O)c3ccc(N4CCCCC4)c([N+](=O)[O-])c3)cc2C1=O,.,.,-7
Cc1cccc(S(=O)(=O)N2C[C@@H](O)COC[C@@H]3O[C@H](CC(=O)N4CCN(C)CC4)CC[C@H]32)c1,1,-1,.
Cc1noc(C)c1NC(=O)N(C)C[C@H]1Oc2ccc(NS(C)(=O)=O)cc2C(=O)N([C@@H](C)CO)C[C@@H]1C,0,-4,.
CCCc1cc(-c2n[nH]c(=S)n2C(C)c2ccccc2)cs1 (stereo not drawn),.,3,34
CCN1CCN(c2ccc(S(=O)(=O)N3CCOCC3)cc2NC(=O)C(C)Oc2cccc(Cl)c2)CC1 (stereo not drawn),-1,0,24
COc1ccc(S(=O)(=O)Nc2cccc3c2O[C@H](CN(C)C(=O)Nc2ccc4c(c2)OCO4)[C@H](C)CN([C@@H](C)CO)C3=O)cc1,1,1,.
CC(=O)c1cccc(NC(=O)CCc2nnc3ccc(NCc4ccc5c(c4)OCO5)nn23)c1,0,.,73*
CCC(=O)N1CC[C@H]2[C@@H]1c1cc(-c3ccc(F)cc3)ccc1N(C)[C@H]2CO,0,.,.
CNC(=O)C[C@H]1CC[C@@H]2[C@H](COc3ccc(NC(=O)Nc4c(C)noc4C)cc3C(=O)N2C)O1,.,2,.
COc1cccc2c1C(=O)c1c(O)c3c(c(O)c1C2=O)C[C@](O)(C(C)=O)C[C@H]3O[C@@H]1C[C@@H](N)[C@@H](O)[C@@H](C)O1,-24,-55,-34
SMILES,TcdB inh,Mtb BioA inh,Yp Topo-I inh
O=S(=O)(c1ccccc1F)N1CC[C@@H]2[C@H](CO)Nc3ccc(C4=CCCCC4)cc3[C@@H]21,-1,2,.
C[C@@H]1CN([C@H](C)CO)S(=O)(=O)c2ccc(-c3cccnc3)cc2O[C@@H]1CN(C)Cc1cncnc1,0,-1,.
CSc1nc2ncnc(N)c2[nH]1,0,-1,5
COc1ccc(S(=O)(=O)N(C)C[C@H]2Oc3c(NC(=O)Nc4ccc(F)cc4)cccc3C(=O)N([C@@H](C)CO)C[C@H]2C)cc1,1,.,.
O=C(NCCc1cccc(Cl)c1)c1ccc(Cl)c([N+](=O)[O-])c1,11*,.,-1
CC(C)NC(=O)Nc1cccc2c1O[C@@H](CN(C)Cc1ccc(-c3ccccc3)cc1)[C@@H](C)CN([C@@H](C)CO)C2=O,1,-1,.
COc1ccc(C(=O)Nc2ccc3c(c2)C(=O)N(C)[C@@H]2CC[C@H](CC(=O)NCC4CC4)O[C@@H]2CO3)cc1,15*,-7,.
Cc1ccccc1S(=O)(=O)NCC[C@H]1CC[C@H](NC(=O)Nc2cccc(Cl)c2)[C@@H](CO)O1,0,2,.
O=C(c1ccccc1)c1coc2ccc(O)c(Cl)c12,12*,0,0
COc1ccc(CNC(=O)c2cc3c(s2)CN(Cc2ccccc2)C3)cc1,10*,.,-4
COc1ccc(S(=O)(=O)Nc2ccc3c(c2)C(=O)N([C@H](C)CO)C[C@@H](C)[C@H](CN(C)Cc2ccc(C(=O)O)cc2)OCCCC[C@@H](C)O3)cc1,0,0,.
CC(=O)NC(Cc1ccccc1)C(=O)Oc1ccc2ccccc2c1 (stereo not drawn),10*,-1,13
C/C=C/c1ccccc1[C@H]1[C@H](C#N)N(c2nc(CC)cs2)[C@H]1CO,2,.,.
O=C(N[C@@H]1CC[C@H](CCNC(=O)C2CC2)O[C@@H]1CO)c1ccccn1,-1,-3,.
CC(=O)c1ccc(NC(=O)/C(=C\c2ccccc2)NC(=O)/C=C/c2ccccc2)cc1,.,.,37
CS(=O)(=O)N(CC(=O)Nc1ccc(S(=O)(=O)N2CCOCC2)cc1)c1ccccc1Br,32*,0,6
COc1ccc([C@H]2CC(=O)C=C(c3cc(Cl)ccc3C)C2)cc1,1,-2,42
O=C(OCc1ccccc1)N1CCC2CC1c1c(Cl)cccc12 (stereo not drawn),1,2,59*
CN1c2ccc(-c3cccc(F)c3)cc2[C@@H]2[C@@H](CCN2C(=O)C2CC2)[C@H]1CO,-9,31,.
CC(C)(C)N1[C@@H](CC(=O)O)c2cc(C(F)(F)F)ccc2S1(=O)=O,12*,-3,4
C[C@H](CO)N1C[C@H](C)[C@@H](CN(C)S(=O)(=O)c2ccccc2)Oc2ccc(NC(=O)Nc3cccc4ccccc34)cc2C1=O,1,-1,.
CO[C@@H](CN(C)Cc1nccs1)[C@H](C)CN([C@H](C)CO)S(=O)(=O)c1ccc(C)cc1,-2,2,.
O=C(C[C@H]1C[C@H]2c3cc(NC(=O)NC4CCCC4)ccc3O[C@H]2[C@@H](CO)O1)NCc1ccccc1,-2,1,.
O=C(C1CCC1)N1CCc2cc(S(=O)(=O)N3CCCCC3)ccc21,-1,-1,-1
O=C(NC1CCCC1)[C@@H]1[C@@H](CO)[C@@H]2Cn3c(ccc(C4=CCCCC4)c3=O)[C@H]1N2CC1CC1,1,-1,.
SMILES,TcdB inh,Mtb BioA inh,Yp Topo-I inh
Cc1cccc(NC(=O)c2ccc(N3CCOCC3)c([N+](=O)[O-])c2)n1,13*,-2,5
O=C(C[C@H]1C[C@@H]2c3cc(NC(=O)NC4CCCC4)ccc3O[C@@H]2[C@@H](CO)O1)NCc1ccc(Cl)cc1,-2,-3,.
COc1ccc(CN(C)C[C@H]2Oc3ccc(NC(=O)Nc4c(C)noc4C)cc3CC(=O)N([C@H](C)CO)C[C@H]2C)cc1,-1,2,.
CCC(=O)N1CC[C@@H]2[C@H]1c1cc(-c3ccc(OC)cc3)ccc1N(C)[C@H]2CO,11*,.,.
Cc1c(-n2c(O)c(C3=c4ccccc4=NC3=O)sc2=S)c(=O)n(-c2ccccc2)n1C,18*,.,1
CCCNC(=O)N1CC2(CCN(C(=O)Nc3cccc(F)c3)CC2)c2c(n(C)c3cc(OC)ccc23)[C@@H]1CO,0,.,.
CN(CC(=O)Nc1ccccc1-c1ccccc1)C1CCCCC1,.,-2,58*
C[C@@H]1CCCCCCCCCCC1=O,1,-1,-4
CC(C)C#Cc1cnc2c(c1)C(=O)N([C@@H](C)CO)C[C@H](C)[C@H](CN(C)C(=O)Nc1cccc(F)c1)O2,1,-1,.
